Assay outcomes from PubChem.
CSC inhib = cancer stem cell inhibition; cancer stem cell-like cells viability, luminescence; inhibition, % at 7.5 µM; 300,000 tested, 1.1% active; AID 2717; in the data active = inhibition above about 75%; inconclusive = no clear call, values can overlap the other calls; tested in HMLE shEcad cells
Calb FLC = C. albicans growth modulation with fluconazole; C. albicans CaCi-2 (fluconazole-resistant clinical isolate) + fluconazole, Alamar Blue growth, 48 h; growth inhibition, % (test concentration not listed); 300,000 tested, 0.57% active; AID 1979;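 active = growth inhibition above about 58% in most replicates, limit read from the data, passing the limit was not always enough; inconclusive = exactly half the replicates above a set limit; inactive = most replicates below a set limit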;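 also: all wells also contain fluconazole at 8 µg/ml as a sub-toxic cotreatment; 0% = median of DMSO wells and 100% = median of geldanamycin control wells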
MPTP inh = permeability transition pore inhibition. isolated mouse mitochondria, Ca2+ swelling absorbance, 30 min. inhibition, % at 10 µM. 360,000 tested, 1.4% active. AID 602449;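 active = inhibition of 50% or more, scaled per plate between neutral and stimulator controls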;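 also: 0% = DMSO wells given calcium and 100% = 1 mM EGTA wells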
SKKanGAS inh = blocks kanamycin growth of S. pyogenes SKKanGAS strain; BacTiter-Glo, 6 h; inhibition, % at 7.5 µM; 300,000 tested, 1.3% active;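 active = mean replicate score, as percent of positive control median, at least 50; inconclusive = mean below 50 but one replicate at or above 50; inactive = mean and every replicate below 50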;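 also: strain carries kanamycin resistance gene driven by streptokinase promoter and grows in 40 µg/ml kanamycin; loss of luminescence reflects streptokinase promoter inhibition or plain growth inhibition; 0% = median of DMSO wells and 100% = positive control at its reference dose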
Mdm2-MdmX inh = disrupts the human Mdm2-MdmX interaction. inhibition, % at 8 µM. 330,000 tested, 3% active. SaOS-2 split-luciferase Mdm2/MdmX complementation, luminescence. O15151+Q00987. AID 485346;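 active = inhibition of at least 50% at 8 µM in the primary screen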
Target sequence (O15151 whole entry, looked up): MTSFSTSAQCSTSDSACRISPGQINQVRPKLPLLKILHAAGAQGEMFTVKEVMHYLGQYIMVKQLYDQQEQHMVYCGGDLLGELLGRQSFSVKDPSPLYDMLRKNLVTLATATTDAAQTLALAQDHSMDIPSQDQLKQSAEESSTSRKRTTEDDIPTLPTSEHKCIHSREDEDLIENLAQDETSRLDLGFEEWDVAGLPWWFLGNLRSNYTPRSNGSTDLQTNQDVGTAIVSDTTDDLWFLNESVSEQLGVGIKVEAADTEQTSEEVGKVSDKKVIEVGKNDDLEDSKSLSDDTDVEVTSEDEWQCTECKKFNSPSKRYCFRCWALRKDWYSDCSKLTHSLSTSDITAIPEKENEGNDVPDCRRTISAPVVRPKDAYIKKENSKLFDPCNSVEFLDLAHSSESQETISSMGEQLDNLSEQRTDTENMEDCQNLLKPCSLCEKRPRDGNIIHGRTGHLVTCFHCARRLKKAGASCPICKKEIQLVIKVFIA
Target sequence (Q00987 whole entry, looked up): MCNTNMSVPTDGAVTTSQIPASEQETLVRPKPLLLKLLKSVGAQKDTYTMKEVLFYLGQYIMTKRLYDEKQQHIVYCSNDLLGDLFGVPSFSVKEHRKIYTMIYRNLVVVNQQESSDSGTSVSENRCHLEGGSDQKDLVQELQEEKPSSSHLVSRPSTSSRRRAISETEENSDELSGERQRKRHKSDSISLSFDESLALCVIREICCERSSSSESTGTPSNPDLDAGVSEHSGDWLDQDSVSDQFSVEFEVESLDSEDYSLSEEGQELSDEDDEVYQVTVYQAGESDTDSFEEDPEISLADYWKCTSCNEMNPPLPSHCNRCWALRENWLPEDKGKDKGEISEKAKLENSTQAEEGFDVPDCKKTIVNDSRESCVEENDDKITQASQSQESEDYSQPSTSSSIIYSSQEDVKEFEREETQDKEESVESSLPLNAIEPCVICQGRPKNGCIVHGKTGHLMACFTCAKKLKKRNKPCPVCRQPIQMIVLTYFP
Beta cell apopt = blocks beta cell apoptosis | INS-1E cytokine-induced death, ATP luminescence, 48 h; percent of positive-control rescue, neutral wells zero | protection from apoptosis, % (no concentration beside the values) | 300,000 tested, 0.8% active | AID 435005;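 active = Every replicate reaches about 75%, or at least half do and their mean reaches it too, limit read from the data; inconclusive = At least half of replicates reach the limit but their mean does not; inactive = Under half of replicates reach the limit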;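 also: 0% = cytokine-treated negative control wells and 100% = positive control rescue; higher means more ATP so stronger rescue from cytokine killing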
Mdm2 MdmX conf = human Mdm2/MdmX binding inhibition, confirmed; inhibition, % at 8 µM; shares compounds with Mdm2-MdmX inh; 10,000 tested, 55% active; luminescent assay; in the data active = inhibition above about 40%
Full FLuc ctr = inhibits full-length luciferase, flagging false Mdm2/MdmX hits; 6,200 tested, 77% active; SaOS-2 full-length luciferase counterscreen, luminescence; inhibition, % at 8 µM; AID 504607; shares compounds with Mdm2-MdmX inh;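 active = mean inhibition at 8 µM reaching about 37%, which flags the compound as non-specific, limit read from the data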;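 also: p53-null SaOS-2 cells with luciferase driven by a doxycycline-inducible promoter; compound on cells about two nights before reading with doxycycline added after day one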
An asterisk follows results filed as active; ? = inconclusive; nt = no result shown; + = active, no number. Compounds with a hit are over-represented: about 5.4% of the library has one in this group of screens.

SMILES | CSC inhib | Calb FLC | MPTP inh | SKKanGAS inh | Mdm2-MdmX inh | Beta cell apopt | Mdm2 MdmX conf | Full FLuc ctr
Cc1ccc(/C=C/C(=O)c2c(C)nc3ccccn23)cc1 | 47 | 52 | 6 | 23 | -50 | 18 | nt | nt
COc1ccc(CCNC(=O)c2cc3c(=O)n4cccc(C)c4nc3n(CCCN3CCOCC3)c2=N)cc1 | 11 | -4 | -1 | 0 | 65* | 27 | 17 | nt
COc1ccccc1CNC(=O)C(NC(=O)Nc1ccccc1)C(C)C (configuration not stated) | -21 | 2 | 0 | -9 | 8 | 6 | nt | nt
Cn1c(=O)c2[nH]c(N3CCN(c4ccccc4)CC3)nc2n(C)c1=O | 13 | -5 | -1 | 9 | 67* | -4 | 39 | 67*
CCn1nc(C(=O)N[C@@H](CCSC)c2nc3ccccc3[nH]2)c2ccccc2c1=O | -14 | -4 | 0 | 0 | 23 | 11 | nt | nt
COc1cccc(N2CCN(C(=O)c3ccc(CS(=O)c4ccc(C)cc4)o3)CC2)c1 (configuration not stated) | 56 | -6 | 0 | 1 | 58* | 16 | 52* | 61*
N=c1n(CC(=O)c2cccc([N+](=O)[O-])c2)c2ccccc2n1Cc1ccccc1 | 24 | -21 | 2 | 13 | 92* | 25 | 5 | nt
Cc1ccc(-c2nc(N/N=C/c3ccncc3)c3ccccc3n2)cc1 | -18 | 26 | 1 | 9 | -24 | 64 | nt | nt
CC(C)C(=O)N[C@H]1CCC2C3CC=C4C[C@@H](O)CC[C@]4(C)C3CC[C@@]21C (some centres not stated) | -12 | nt | 1 | nt | 2 | 2 | nt | nt
C[C@]12CC[C@H](O)CC1=CCC1C2CC[C@@]2(C)C1CC[C@@H]2NC(=O)[C@@H](N)Cc1ccccc1 (some centres not stated) | -6 | nt | 0 | nt | 68* | -1 | 23 | nt
Cc1cc(NC(=O)CCCC(=O)NCc2cccs2)no1 | -5 | 0 | 0 | -4 | -3 | 3 | nt | nt
C=CCN(c1ccccc1)S(=O)(=O)c1cccc(C(=O)NC2CCN(Cc3ccccc3)CC2)c1 | 3 | -13 | 6 | -2 | 60* | 12 | 39 | nt
Cc1ccc(NC(=S)N(CCCN2CCCC2)Cc2cccn2Cc2ccc(Cl)cc2)cc1Cl | 144* | -5 | 7 | 32 | 76* | 7 | 39 | 58*
C/C(=N\N=C(/N)SC1CC(=O)N(c2ccc(Cl)cc2)C1=O)c1cccs1 (configuration not stated) | 26 | 8 | 2 | 26 | 13 | 8 | nt | nt
C/C(=N\NC(=O)C(=O)Nc1ccc(C)cc1)c1ccncc1 | -4 | 7 | 1 | -1 | 5 | -1 | nt | nt
COc1cc(C)c(S(=O)(=O)NC2CC(C)(C)NC(C)(C)C2)cc1C | -15 | -4 | 2 | 1 | 11 | -1 | nt | nt
COCCCNC(=O)c1ccc(Cn2c(=O)c3ccccc3n(Cc3ccc(C)cc3)c2=O)cc1 | -1 | -6 | 2 | 11 | 56* | -4 | 24 | nt
CCOc1ccc(C(c2c(O)nc(SC)n(C)c2=O)c2c(O)nc(SC)n(C)c2=O)cc1 | -7 | -8 | 5 | 4 | 10 | -7 | nt | nt
O=C(Nc1ccc(F)cc1)Nc1ccc(NC(=O)c2ccccc2O)cc1 | 29 | 12 | 9 | -4 | 12 | -22 | nt | nt
COc1ccc(-c2nc3ccccn3c2NC2CCCCC2)cc1SC1CCCCC1 | -29 | 16 | 4 | 83* | 70* | nt | 28 | nt
CCCCN(CC)Cc1ccc(CNC(=O)Nc2ccc(Cl)cc2)o1 | 30 | 0 | 12 | 3 | 32 | -1 | nt | nt
Cc1cc(C[n+]2cc(Cl)ccc2N)c2ncccc2c1 | 5 | 15 | 1 | -6 | 32 | 2 | nt | nt
CCN1CCN(Cc2ccc(NC(=O)c3ccc(C)c(NC(=O)c4ccno4)c3)cc2C(F)(F)F)CC1 | -11 | -9 | -1 | -3 | 63* | -2 | 43* | 57*
COc1ccc(-n2c(O)c(C=Nc3ccccc3)c3ccccc3c2=O)cc1OC | -8 | 1 | 1 | 4 | 80* | 14 | 11 | nt
COC(=O)c1c(NC(=O)COc2ccc(Cl)cc2)sc2c1CC(C)(C)NC2(C)C | 10 | 32 | 2 | 68* | 95* | 102* | 99* | 0
SMILES | CSC inhib | Calb FLC | MPTP inh | SKKanGAS inh | Mdm2-MdmX inh | Beta cell apopt | Mdm2 MdmX conf | Full FLuc ctr
O=C1COc2ccc(C(=O)CSc3nc4ccccc4c(=O)n3-c3ccc(Cl)c(Cl)c3)cc2N1 | -4 | -12 | 5 | 1 | 98* | 69 | 24 | nt
CN(C)c1ccc(NC(=O)/C=C/c2c(Cl)cccc2Cl)cc1 | nt | 1 | 23 | -7 | 64* | 6 | 69* | 50*
COc1ccc2nc(NC(=O)C3CC(=O)N(c4ccc5c(c4)OCCO5)C3)sc2c1 (configuration not stated) | nt | nt | -2 | nt | 9 | nt | nt | nt
Cc1cc2ccccn2c1C(=O)c1ccc(NN)c([N+](=O)[O-])c1 | -8 | -4 | 1 | 25 | 62* | -5 | 28 | nt
CN(C)C1=NC[C@H](Cc2ccccc2)N1CCCC1CCCC1 | 36 | nt | 1 | nt | 53* | 40 | 28 | 68*
CC(OC(=O)/C=C/c1ccc2ccccc2n1)C(=O)N(C)c1ccccc1 (configuration not stated) | nt | nt | -1 | nt | 65* | 2 | 35 | 56*
C[C@H]1CN([C@@H](C)CO)C(=O)CCCn2nncc2CO[C@@H]1CN(C)S(=O)(=O)c1ccccc1 | nt | nt | -1 | nt | nt | nt | nt | nt
N=c1c(C(=O)NCc2ccc(F)cc2)cc2c(=O)n3ccccc3nc2n1CCCN1CCOCC1 | -3 | nt | -4 | nt | 53* | 12 | 16 | nt
CCOC(=O)C1CCCN(C(=O)c2ccc3nc(-c4cccc(OC)c4)oc3c2)C1 (configuration not stated) | 51 | -3 | 2 | 1 | 53* | 3 | 79* | 113*
C#CCOCCOCCOCCNc1nc(N2CCN(C(=O)CCCCCCCCCCNC(=O)[C@H]([C@@H](C)CC)n3cc(CCCCCN)nn3)CC2)nc(N2CCN(C(=O)CCCCCCCCCCNC(=O)[C@H](CCCCN)n3cc(CCCC(=O)O)nn3)CC2)n1 | 9 | nt | -10 | nt | 23 | 1 | nt | nt
CC(C)NC(=O)C1(C)CSCC(=O)N1CC(F)(F)F (configuration not stated) | nt | nt | 1 | nt | nt | nt | nt | nt
O=C(Nc1ccc(Br)cc1F)c1ccncc1 | -6 | -7 | -3 | -2 | 17 | -1 | nt | nt
Cn1c(C(=O)N2CCC(C(N)=O)CC2)cc2cc(Cl)ccc21 | -15 | -2 | -1 | -8 | -15 | -2 | nt | nt
O=C(CCCN1C(=O)/C(=C\c2cccs2)SC1=S)NNC(=O)c1ccncc1 | -8 | -1 | 2 | -21 | -7 | 6 | nt | nt
CCOC(=O)c1c(C)[nH]c(C(=O)OCC(=O)Nc2sccc2C(N)=O)c1C | 43 | 22 | -1 | 26 | 56* | 48 | 59* | 66*
COc1cccc(CNC(=O)CCCn2nc(C)n3c(cc4sccc43)c2=O)c1 | -9 | -3 | 0 | -8 | 13 | 2 | nt | nt
COc1ccc(NC(C)C(=O)Nc2cc(C(F)(F)F)ccc2N2CCOCC2)c(OC)c1 (configuration not stated) | 11 | ? | 1 | -18 | 57* | -4 | 21 | nt
CCNC(=S)N1CCN(c2nc(-c3ccc(F)cc3)cs2)CC1 | 12 | -2 | 40 | 0 | 7 | -5 | nt | nt
